# Among all 190,000 compounds or so, about 4,100 (2.2%) were called active. The list comes from a sample in which actives are over-represented; it also holds similar structures and randomly drawn compounds. Values without a mark were called inactive.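 Rule for the calls: active = thallium flux slope and its plate-corrected score both differing from the plate sample mean at a set confidence after two filtering rounds, in either direction; inactive = the rest.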
# Target: Solute carrier family 12 member 5 (Homo sapiens) (UniProt Q9H2X9)
# Assay: modulation of human KCC2 ion transport – cell-based, HEK293 KCC2, FluoZin-2 fluorescence, MLSMR, primary screen (AID 1456);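 note: slope of fluorescence scaled to starting intensity during 10 to 20 s after thallium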
# Settings: KCC2 cells, thallium flux FluoZin-2 fluorescence; at 10 µM
# Solute carrier family 12 member 5 (Homo sapiens), sequence (Q9H2X9 whole entry, looked up): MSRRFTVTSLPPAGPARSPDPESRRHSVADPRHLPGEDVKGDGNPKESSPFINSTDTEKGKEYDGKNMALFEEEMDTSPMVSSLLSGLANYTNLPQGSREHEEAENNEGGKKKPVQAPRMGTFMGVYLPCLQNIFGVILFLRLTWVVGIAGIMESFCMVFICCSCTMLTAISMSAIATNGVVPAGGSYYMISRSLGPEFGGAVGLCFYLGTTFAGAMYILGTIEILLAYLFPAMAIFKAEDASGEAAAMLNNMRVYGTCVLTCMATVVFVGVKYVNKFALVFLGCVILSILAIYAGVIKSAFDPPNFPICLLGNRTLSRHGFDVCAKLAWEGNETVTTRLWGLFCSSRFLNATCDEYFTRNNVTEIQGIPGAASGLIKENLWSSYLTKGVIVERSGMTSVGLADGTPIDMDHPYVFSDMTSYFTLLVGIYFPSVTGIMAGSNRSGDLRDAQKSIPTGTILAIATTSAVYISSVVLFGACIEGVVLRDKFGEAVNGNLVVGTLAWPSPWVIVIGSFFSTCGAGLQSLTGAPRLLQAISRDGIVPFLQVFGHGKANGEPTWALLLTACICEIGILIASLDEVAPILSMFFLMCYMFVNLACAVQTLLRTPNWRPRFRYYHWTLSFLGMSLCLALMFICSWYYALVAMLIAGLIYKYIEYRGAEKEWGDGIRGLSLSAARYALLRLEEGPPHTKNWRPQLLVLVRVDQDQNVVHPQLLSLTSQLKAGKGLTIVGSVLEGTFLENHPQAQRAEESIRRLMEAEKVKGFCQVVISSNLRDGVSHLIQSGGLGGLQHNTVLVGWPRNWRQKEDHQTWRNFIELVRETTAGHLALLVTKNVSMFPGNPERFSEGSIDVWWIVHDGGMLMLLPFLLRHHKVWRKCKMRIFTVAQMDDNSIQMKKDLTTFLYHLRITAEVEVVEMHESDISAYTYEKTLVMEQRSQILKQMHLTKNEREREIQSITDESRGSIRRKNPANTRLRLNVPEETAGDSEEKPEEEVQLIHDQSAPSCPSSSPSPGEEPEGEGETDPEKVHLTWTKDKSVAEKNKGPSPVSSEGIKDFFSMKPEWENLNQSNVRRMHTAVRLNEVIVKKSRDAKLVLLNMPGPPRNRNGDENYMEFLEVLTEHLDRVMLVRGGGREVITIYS
row,SMILES,B-score of Tl+ flux slope (higher = more flux/activation; lower = inhibition)
1,Cc1nc2ccccc2cc1C(=O)N/N=C/c1ccc([N+](=O)[O-])cc1,-1.83
2,COc1ccc(C2/C=C\CN(CC(C)C)CC(=O)N2Cc2ccc(F)cc2)cc1 (stereo not drawn),-1.57
3,O=C(CSc1nnnn1-c1ccc(O)cc1)N1N=C(c2ccc3ccccc3c2)CC1c1ccccc1 (stereo not drawn),0.186
4,COC(=O)c1sccc1NC(=O)CSc1ccccc1NS(=O)(=O)c1cc(Cl)ccc1Cl,18.4 (active)
5,CN(C(=O)CSc1nnc(-c2c[nH]c3ccccc23)o1)C1CCS(=O)(=O)C1 (stereo not drawn),-0.897
6,c1ccc(C2c3[nH]c4ccccc4c3CCN2Cc2cccn2-c2cccnc2)nc1 (stereo not drawn),-1.15
7,CC1(C)Cc2ccccc2-c2nnc(-c3cccc(O)c3)n21,-0.616
8,Cc1ccc(C)c2c1cc(C)c1nnc(SCC(=O)Nc3cccc(C(=O)O)c3)n12,4.23
9,O=C1/C(=C/c2ccc3c(c2)OCO3)CCC/C1=C\c1ccc2c(c1)OCO2,0.12
10,COc1ccc(C(=O)NC(=S)NNC(=O)c2c(-c3ccccc3)noc2C)cc1,11.1 (active)
11,COc1ccc(C)cc1S(=O)(=O)Nc1cccc(Cl)c1Cl,2.43 (active)
12,O=C(NCc1cccs1)C1CCN(S(=O)(=O)c2ccc(Cl)cc2)CC1,-0.17
13,C=CCC(Nc1ccccc1)c1cccc(OC)c1OC (stereo not drawn),-1.46
14,O=c1[nH]n(-c2cccc(Cl)c2)c2ncccc12,0.268
15,O=C(O)CC1(CC(=O)Nc2cccc(C(F)(F)F)c2)CCCC1,-1.45
16,CC(CO)(CO)NC(=O)c1ccc(=O)[nH]n1,-0.424
17,O=C(/C=C/c1cccc([N+](=O)[O-])c1)NCCSCc1ccco1,0.313
18,CC(=O)c1ccc(S(=O)(=O)Nc2ccc(C(=O)NCC(c3ccccc3)N(C)C)cc2)cc1 (stereo not drawn),0.133
19,COCCN1C2=C(COC(C)(C)C2)C(=S)NC1c1ccccc1 (stereo not drawn),-0.146
20,CC(Sc1nc2ccccc2c(=O)n1Cc1ccco1)C(=O)c1ccccc1 (stereo not drawn),-0.121
21,COc1cc(/C=N/n2c(C)n[nH]c2=S)ccc1OCc1ccccc1,0.899
22,COc1cc(NC(=O)c2ccc(CNc3c(N4CCCC4)c(=O)c3=O)cc2)cc(OC)c1OC,0.127
23,Nc1cccc(S(=O)(=O)Nc2ccc(SC(F)F)cc2)c1,-0.199
24,COc1ccc(NC(=O)C(C)SCc2ccccc2)cc1 (stereo not drawn),-0.536
25,Cc1nnc(Nc2ccccc2F)s1,-0.881

row,SMILES,B-score of Tl+ flux slope (higher = more flux/activation; lower = inhibition)
1,Cc1cc(N2CCN(c3ccc(F)cc3)CC2)n2ncnc2n1,0.197
2,Cc1c(C(=O)NC(=S)NCc2cccnc2)oc2ccccc12,13.6 (active)
3,CC(C)c1ccc(NC(=S)NNc2ccc(Cl)c(C(=O)O)c2)cc1,0.393
4,COc1ccccc1NC(=O)c1cc(Cl)nc2ccccc12,0.201
5,Cc1ccc(OC(=O)c2c(C)nn(-c3ccccc3)c2C)cc1,0.00646
6,O=C1CCCC(O)=C1N=Nc1ccc(S(=O)(=O)N2CCOCC2)cc1,-0.62
7,N#CCSc1nc2c(c(=O)n1Cc1ccccc1)C1(CCCC1)Cc1ccccc1-2,1.45
8,O=C(Oc1cccnc1)c1cc2ccccc2oc1=O,0.0371
9,COc1ccccc1-n1cnc2cc(NS(=O)(=O)c3ccccc3)ccc21,-3.88 (active)
10,Fc1ccccc1/C=N/n1c(-c2cccnc2)n[nH]c1=S,-0.286
11,C=CCn1c(SCc2csc(C)n2)nc2scc(-c3ccc(C)o3)c2c1=O,0.11
12,O=C1c2cccc3c([N+](=O)[O-])ccc(c23)C(=O)N1CC1CCCO1 (stereo not drawn),-3.38
13,S=C(Nc1cccc(Cl)c1)Nc1ccc2cn[nH]c2c1,-0.0612
14,O=C(O)CCSc1nnc(-c2ccccc2)n1-c1ccccc1,0.407
15,Cn1nccc1NS(=O)(=O)c1ccc(F)cc1,0.158
16,CN(C)S(=O)(=O)c1ccc(Cl)c(NC(=O)COC(=O)CC(NC(N)=O)c2ccc(Cl)cc2)c1 (stereo not drawn),-0.372
17,CN(C)c1ccc(/C=C2\NC(=S)N(Cc3ccccc3)C2=O)cc1,2.56
18,CC(NC(=O)C(C)(C)C)C(c1cccs1)N1CCN(Cc2ccccc2)CC1 (stereo not drawn),0.428
19,S=c1nccc(-c2cc(Cl)sc2Cl)[nH]1,7.16 (active)
20,O=C(Cc1csc(Nc2nc(=S)[nH]c3ccccc23)n1)NCCCN1CCN(c2cccc(Cl)c2)CC1,18.7 (active)
21,CCc1cc(-c2n[nH]c(=S)n2CC(C)C)cs1,8.35 (active)
22,O=C(Nc1nnc(CCN2CCCCC2)s1)c1cccc(Cl)c1,0.116
23,O=C(NCc1ccccc1)c1ccc(S(=O)(=O)Nc2cccc(C(F)(F)F)c2)cc1,-1.11
24,COc1ccc(N2C(=O)CC(Nc3ccc(F)cc3)C2=O)c([N+](=O)[O-])c1 (stereo not drawn),-1.31
25,N#Cc1c(-c2cccs2)nc(SCC(=O)c2ccc(Br)cc2)[nH]c1=O,-4.31

row,SMILES,B-score of Tl+ flux slope (higher = more flux/activation; lower = inhibition)
1,CCC(=O)NNc1cc(=O)c2c(=O)n(C)c(=O)n(C)c2[nH]1,1.26
2,CCOC(=O)C1Sc2[nH]c(=O)sc2C(c2ccc(Cl)cc2)C1C(=O)OCC (stereo not drawn),-3.93 (active)
3,CSc1ccc(CCNC(=O)C2CCN(c3nnc(-n4cccc4)s3)CC2)cc1,0.348
4,CC(C)(C)c1ccc(C(=O)NCC(=O)OCN2C(=O)c3ccccc3C2=O)cc1,2.84 (active)
5,CCOc1ccccc1N1CN(Cc2ccccc2)CNC1=S,-0.426
6,O=C1N(c2ccccc2)C(=Nc2ccccc2)SC12CC2,-0.447
7,Cn1cccc1C(C#N)c1ccccc1C#N (stereo not drawn),1.43
8,Cc1c(NC(=O)CSc2nnnn2-c2ccc(C(=O)O)cc2)c(=O)n(-c2ccccc2)n1C,1.95
9,Cc1ccc(C(O)P(=O)(OC(C)C)c2ccc(N(C)C)cc2)cc1 (stereo not drawn),0.0994
10,CN(C)c1nc(=Nc2cccc(Cl)c2)ss1,87 (active)
11,COc1cccc(NC(=S)NC(=O)c2c(Cl)c(C)nn2C)c1,39.2 (active)
12,S=c1[nH]nc(NCCc2ccccc2)s1,-1.55
13,COC(=O)c1sccc1NC(=O)c1csc2c1CCCC2,-0.108
14,COc1ccc(CNC(=O)CCC(=O)Nc2nnc(C(C)C)s2)cc1,0.0451
15,O=S(=O)(c1ccc(F)cc1)N1CCN(C(=S)NCc2ccco2)CC1,-3.94 (active)
16,Cn1c2ccccc2c2cc(/C=C(\NC(=O)c3ccccc3)C(=O)NCC(=O)O)ccc21,0
17,CCOC(=O)C1CCN(C(=O)Nc2ccc(C)c(Cl)c2)CC1,0.0935
18,N=c1oc2ccccc2cc1C(=O)N/N=C/c1ccccc1,-3.75 (active)
19,COc1cccc(CC(=O)Nc2ccc(-c3csc(C)n3)cc2)c1,-1.35
20,Cc1cc(OCCCCOc2ccc(C#N)cc2)ccc1[N+](=O)[O-],2.16
21,COc1ccc(F)cc1S(=O)(=O)N1CCCCC1,-0.191
22,CC(C)c1nc(SCC(=O)NC(=O)NC(C)(C)C)n[nH]1,-0.671
23,CCOc1ccc(NS(=O)(=O)c2ccc(C)c(C(N)=O)c2)cc1,-0.277
24,Nc1nnn(CC(=O)N/N=C/c2ccc(O)cc2)n1,0.292
25,CCOC(=O)N/N=C/c1cccnc1,0.0775

row,SMILES,B-score of Tl+ flux slope (higher = more flux/activation; lower = inhibition)
1,Cn1c(CCCOc2ccc(Cl)cc2Cl)n[nH]c1=S,-7.28 (active)
2,COc1ccc(C(=O)/C=C/c2ccc(OC3CSC3)cc2)cc1,0.0132
3,Cc1nnc2n1N=C(c1ccc3c(c1)NC(=O)CO3)CS2,-0.931
4,COc1ccc(Cl)cc1C(=O)NNC(=S)NC(=O)/C=C/c1ccco1,28.5 (active)
5,COC(=O)[C@H](C)[C@H]1C[C@]1(C)[C@H](NC(=O)OCc1ccccc1)c1ccccc1,2.81
6,Cc1cccc(OCc2ccc(C(=O)Nc3ccc(F)cc3)cc2)c1,0.491
7,NS(=O)(=O)c1ccc(NC(=S)NC(=O)c2cccc(Br)c2)cc1,1.13
8,Cc1ccc(C)c(NC(=S)NNC(=S)Nc2ccc(C(C)C)cc2)c1,4.26 (active)
9,NC(=O)N1CCc2ccccc21,0.799
10,COc1ccc(OCC(=O)NNC(=O)c2ccc(-c3ccccc3)cc2)cc1,-0.294
11,Cc1ccc(NC(=S)NC(=O)c2ccc(-c3ccccc3)cc2)c(C)c1,1.26
12,O=C(CN1CCN(Cc2ccccc2)CC1)NC(c1ccccc1)c1ccccc1,-2.1
13,CCCCn1c(=S)[nH]c2cc(S(=O)(=O)N3CCCCC3)ccc21,0.854
14,S=C(NCc1ccc(Cl)cc1)NC1CCCCC1,-1.07
15,Cc1cccc(C)c1NC(=O)CSc1nnc(-c2ccccc2)n1Cc1ccc2c(c1)OCO2,-0.0425
16,O=C(Nc1ccccc1F)C1C2C=CC3(O2)C1C(=O)N(c1cccnc1)C3C(=O)NC1CCCCC1 (stereo not drawn),-6.39 (active)
17,CC1(C)CCSC(/C=C/c2ccccc2)=N1,-1.21
18,O=C(NCc1ccco1)c1nc(-c2ccccc2)n(-c2ccccc2)n1,-2.03
19,NCCCCCC(=O)N/N=C/c1ccc2nccnc2c1,1.4
20,O=C(CSc1cccc2cccnc12)N/N=C/c1cccnc1,30.2 (active)
21,Cn1c(CC2Sc3ccccc3NC2=O)nnc1SCC(=O)c1ccc(Cl)cc1 (stereo not drawn),-2.19
22,CCNC(=S)Nc1ccc(OC(F)(F)F)cc1,-0.759
23,CCO[C@H]1OC(C(=O)N2CCN(Cc3ccccc3)CC2)=C[C@@H](c2cn(C(C)=O)c3ccccc23)[C@@H]1CCCO,-0.421
